# Bioassay records: PubChem, National Center for Advancing Translational Sciences (NCATS)
# Only some compounds are listed: those with a hit (about 8% of all), similar ones and a draw of the others.
# HCMV antiviral: qHTS Assay for inhibitors of the human cytomegalovirus (HCMV) | HFF cells, HCMV-luciferase reporter, 72 h; hits give low values | activity change, negative = inhibition, % at 57.5 µM | 410,000 compounds, 4.5% hits | AID 1259415, 2018; in the data active means activity change below about -60%; inconclusive means no clear call, values can overlap the other calls; inactive means above about -39%; further: on the % scale 0 is the no-effect control and ±100 the full control effect
#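 Steps: HFFs plated, 16 h 37C; compounds added; HCMV-luciferase added to MOI 1 PFU/cell; 72 h 37C; OneGlo reagent, 5 min room temperature; luminescence read, normalized to controls.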
# Marburg entry inh: qHTS for inhibitors of binding or entry into cells for Marburg Virus | Potency, µM (top dose mostly 37.8 µM), without a hit: at the highest dose activity change, negative = inhibition, usual class: inhibitors | Marburg virus pseudotyped entry inhibition, cell reporter | AID 540276, 2011 | 300,000 compounds, 1.8% hits; calls by dose curve; tested in HEK293 cells; further: potency means the concentration at half of the fitted maximal effect; on the % scale 0 is the no-effect control and ±100 the full control effect
# Lassa entry inh: qHTS for Inhibitors of binding or entry into cells for Lassa Virus. Potency, µM (series often up to 37.9 µM), inactives show at the top dose activity change, negative = inhibition, most hits filed as inhibitors. 300,000 compounds, 1.2% hits. AID 540256, 2011. Lassa virus pseudotype entry inhibition, cell reporter; calls by dose curve; tested in HEK293 cells; further: potency means the concentration at half of the fitted maximal effect; on the % scale 0 is the no-effect control and ±100 the full control effect; nearly all actives have a fitted effect of over 50% in size
# FMDV antiviral: High Throughput Screening for Foot and Mouth Disease Virus Antivirals | 410,000 compounds, 1.2% hits | Potency, µM (series often up to 57.9 µM), for inactives: at the highest dose activity change, negative = inhibition, actives largely listed as inhibitors | FMDV antiviral cell-based qHTS | AID 1159524, 2015; calls by dose curve; tested in HEK293T cells; further: read-out not given here; potency means the concentration at half of the fitted maximal effect; on the % scale 0 is the no-effect control and ±100 the full control effect; nearly all actives have a fitted effect of over 45% in size
# HCV inh: qHTS Assay for Inhibitors of Hepatitis C Virus (HCV); Huh7.5.1 HCVcc-Cre infection, luciferase reporter, 44 h; 340,000 compounds, 3.4% hits; Potency, µM (highest dose often 41.8 µM), for the others: top-dose activity change, negative = inhibition, most hits filed as inhibitors; AID 651820, 2012; further: potency means the concentration at half of the fitted maximal effect; on the % scale 0 is the no-effect control and ±100 the full control effect
#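 1,000 cells/well; 4 h culture; + compound; + HCVcc-Cre (~0.5 moi); 44 h; luciferase substrate, RT 15 min; read 15 sec.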
# SARS PLpro yeast: qHTS of Yeast-based Assay for SARS-CoV PLP | AID 485353, 2010 | Potency, µM (doses to about 32.9 µM), for inactives: at the highest dose activity, positive = growth rescue, actives largely listed as activators | S. cerevisiae expressing SARS-CoV PLpro, growth rescue | 330,000 compounds, 0.19% hits; calls by dose curve; further: potency means the concentration at half of the fitted maximal effect; 0% is about no effect; nearly all actives have a fitted effect of over 55% in size
# HCV inh confirm: qHTS Assay for Inhibitors of Hepatitis C Virus (HCV): Confirmation Assay for Cherry-picked Compounds. Potency, µM (top dose mostly 41.8 µM), inactives show top-dose activity, negative = inhibition, usual class: inhibitors. shares compounds with HCV inh. 640 compounds, 78% hits. HCVcc-Cre infectious virus cell assay, luciferase, inhibition; further: potency means the concentration at half of the fitted maximal effect; nearly all actives have a fitted effect of over 80% in size
# HCV host tox: qHTS Assay for Inhibitors of Hepatitis C Virus (HCV): Cytotoxicity Counterscreen for Cherry-picked Compounds; AID 720576, 2013; 640 compounds, 22% hits; Potency, µM (top dose mostly 41.8 µM), inactives show at the highest dose activity change, negative = cytotoxicity, actives largely listed as inhibitors; HCV host cell line cytotoxicity counterscreen; shares compounds with HCV inh;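 further: potency means the concentration at half of the fitted maximal effect; 44 h compound exposure; on the % scale 0 is the no-effect control and ±100 the full control effect; nearly all actives have a fitted effect of over 55% in size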
# * = called active by the depositor; ? = inconclusive; . = no result given; [ ] = dose if it differs, or a comment. Unless noted, the call rests on the fitted dose curve; in most records, active means well fitted curve in the direction sought with a large enough effect; inconclusive means small, poorly fitted or top-dose-only effect, or another doubt; inactive means no such curve, though single readings can be large; an effect the other way counts as inactive or inconclusive.
SMILES,HCMV antiviral,Marburg entry inh,Lassa entry inh,FMDV antiviral,HCV inh,SARS PLpro yeast,HCV inh confirm,HCV host tox
CCCCCCN1C[C@@H](n2cc(COC(=O)c3ccccc3)nn2)[C@H](O)C[C@H]1c1ccccc1,.,.,13%[46.1 µM],.,.,.,.,.
COc1cc(NC(=O)c2ccc3c(c2)OCO3)ccc1NC(=O)c1ccco1,-8,4%[46.1 µM],-2%,15%,?,20%,?,8%
CC(=O)Nc1ccc(OCC(O)Cn2c(C)nc3ccccc32)cc1 (centres undefined),-6,-26%[46.1 µM],-8%,-24%,-13%,3%,.,.
C=C(CN(C)C)C(=O)c1cc(C)ccc1C,-99*,?,?,?,?,.,8.9µM*,7.9µM*
COc1ccc(C)cc1NC(=O)CCS(=O)(=O)c1cc2c3c(c1)CCN3C(=O)CC2,12,.,9%[46.1 µM],-10%,.,.,.,.
S=C(S)N1CCCC1,-36,?,?,-17%,?,.,25µM*,28µM*
CCOC(=O)c1cc2c(=O)n3ccccc3nc2n(Cc2ccco2)c1=NC(=O)c1ccc(OC)cc1OC,-27,?,0%,21%,?,6%,?,30%
CCc1ccc(C(CNC(=O)c2ccc3c(=O)n(-c4ccccc4F)c(=S)[nH]c3c2)N(C)C)cc1 (centres undefined),?,?,.,?,5µM*,1%,1.4µM*,31µM*
CC(C)N1CCC(N2CCN(Cc3ccc(-c4ccccc4Cl)o3)CC2CCO)CC1 (centres undefined),-31,?,?,-20%,4µM*,0%,6.3µM*,28%
COc1ccccc1NC(=O)c1ccc(SCC(=O)NCc2ccccc2Cl)c([N+](=O)[O-])c1,-4,-18%,6%,-14%,?,-9%,?,43%
O=C(O)/C=C\C(=O)Nc1cccc(NC(=O)c2ccccc2)c1,-29,1%[46.1 µM],7%[46.1 µM],-6%,4%,0%,.,.
COc1ccc(NC(=O)/C(Cl)=C(/Cl)S(=O)Cc2ccccc2)cn1 (centres undefined),-100*,?,1.6µM*,6.3µM*,0.79µM*,-53%,6.3µM*,6.3µM*
CCN(CC)CCOC(=O)C(c1ccccc1)C1CCCCC1 (centres undefined),?,.,.,-23%,?,-2%,14µM*,14%
CNCCOc1ccc(Cl)c(Cl)c1,-20,?,-42%[46.1 µM],-10%,?,0%,-17%,43%
CC(C)(C)CC(C)(C)NC(=O)C(=O)c1cccnc1,12,.,.,.,.,.,.,.
CN(C)S(=O)(=O)c1ccc(N2CCCC2)c(C(=O)Nc2nc3ccc(F)cc3s2)c1,14,?,-23%,35%,7.9µM*,10%,?,-13%
COc1cccc(CNc2ncnc3onc(C)c23)c1,-31,.,-8%[46.1 µM],?,.,.,.,.
COc1ccc(-c2cc3nc(C)cc(N)n3n2)cc1,153,?,?,-53%,13%,-37%,.,.
CN(C)/C=N/c1nc(Sc2ccc(C(F)(F)F)cc2[N+](=O)[O-])n[nH]1,50,-3%,-5%,-18%,17%,0%,.,.
N#C/C(=C\c1cc([N+](=O)[O-])c(N2CCCCC2)cc1N1CCCCC1)c1nn(-c2ccccc2)c(N)c1C#N,29,12%,-11%,-8%,?,?,10µM*,40%
CCOc1cc(NC(=S)NCC2CCCO2)c(OCC)cc1NC(=O)c1ccccc1 (centres undefined),-9,-17%,-1%,3%,8.9µM*,-1%,?,32%
Nc1ccc2c(c1)C(=O)c1ccc(Br)cc1-2,45,17%,3%,-1%,?,.,-20%,-10%
O=C(O)CCCCCCNS(=O)(=O)c1ccccc1,6,7%,-5%,-10%,1%,12%,.,.
CCCCOc1cccc(C(=O)N(Cc2ccc(Cl)cc2)C2CCS(=O)(=O)C2)c1 (centres undefined),11,?,-7%[46.1 µM],-19%,.,.,.,.
Cc1cc2c(c(=O)n1Cc1ccccc1)[C@H]1O[C@](c3ccsc3)(Cc3ccccc31)O2,.,-12%[14.2 µM],.,.,.,.,.,.
SMILES,HCMV antiviral,Marburg entry inh,Lassa entry inh,FMDV antiviral,HCV inh,SARS PLpro yeast,HCV inh confirm,HCV host tox
CCN(CC)CCCNC(=O)c1cc(-c2ccc(Cl)cc2)on1,15,?,0%,16%,8.9µM*,-2%,22µM*,6%
FC(F)(F)c1nc(-c2cccs2)ncc1-c1nnnn1-c1ccc(Cl)cc1,-61*,?,16µM*,11µM*,5µM*,0%,6.3µM*,-94%
O=c1[nH]c(=O)n(C2CC(O)C(CO)O2)cc1I (centres undefined),-6,19%,19%[46.1 µM],-2%,16%,.,.,.
CCC(=O)N(Cc1ccco1)c1nc(-c2ccccc2)cs1,-5,-11%,-14%,6%,?,-4%,?,29%
CCOC(=O)C1(C)CCCN1C(=O)c1ccc(OC)cc1 (centres undefined),-5,.,.,0%,.,.,.,.
CCCCN(CC)CCNC(=O)c1cc2c(-c3ccc(Cl)cc3)nn(C)c2s1,-100*,3.5µM*,?,3%,2.8µM*,1%,7µM*,14%
Cc1ccc(-c2csc(Cc3nc(-c4cc5ccccc5oc4=O)cs3)n2)cc1,-80*,?,-54%,.,5µM*,-2%,5µM*,6.3µM*
COc1ccc(Nc2cc(C(=O)NC3CCCC3)c3ccccc3n2)cc1,-12,14%[46.1 µM],-2%[46.1 µM],?,.,.,.,.
COc1ccc(/C=N/NC(=O)c2ccc(=O)n(C)c2)cc1OC,42,7%[46.1 µM],-1%,5%,9%,-3%,.,.
COc1ccc(O[C@H]2C=C[C@@H](c3ccccc3)O[C@H]2CON=C2c3cc(OC)ccc3O[C@H](c3cccc(OC)c3)[C@H]2O)cc1,.,?,-31%[14.3 µM],.,.,.,.,.
CCOc1ccc(CCNC(=O)c2cc3sccc3n2C)cc1OCC,-11,7.1µM*,-26%,?,6.3µM*,-1%,14µM*,?
CCCn1c(NC(=O)c2cccc(S(=O)(=O)N3CCCC3)c2)nc2ccccc21,-97*,6.5µM*,?,32µM*,5µM*,5%,10µM*,8.9µM*
CCOc1ccc(CCNS(=O)(=O)c2cnc[nH]2)cc1OCC,-19,4%,2%,3%,6.3µM*,4%,?,-9%
COc1ccc(NS(=O)(=O)c2ccc3nc(COc4ccc5ccccc5c4)[nH]c3c2)cc1,?,?,?,?,7.9µM*,25%,20µM*,-91%
